This is a sample that favours compounds with a hit; in the whole collection about 1.4% have one here.
BCLXL inh = blocks human Bcl-xL binding to Bim BH3 peptide. Q07817. GST-Bcl-xL / FITC-Bim BH3 peptide fluorescence polarization. inhibition, % at 10.9 µM. 320,000 tested, 0.7% active;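 active means inhibition above the mean of all tested compounds plus 3 SD, cutoff set per campaign, cut at about 30% in these data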;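 further: 0% = DMSO wells and 100% = unlabeled Bim-BH3 peptide competitor; inhibitors lower millipolarization by displacing the labeled peptide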
MEX-5 binding = C. elegans MEX-5 TCR-2 RNA binding activity. Q9XUB2. MEX-5/FITC-TCR2 RNA binding, fluorescence polarization; stronger effect = lower value. activity score (negative = inhibition of binding), % at 10 µM. 300,000 tested, 0.38% active;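 active means inhibition past about -25% in most replicates, and total fluorescence under double the plate's negative control median, limit read from the data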;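 further: 0% = DMSO and -100% = 5 µM competing unlabeled TCR2 RNA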
MCL1 BIM primary = inhibitors of human MCL1 binding to BIM-BH3 peptide. Q07820. 320,000 tested, 0.68% active. inhibition, % at 10.9 µM. GST-MCL1 / FITC-Bim-BH3 fluorescence polarization. AID 2057;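 active means inhibition above the mean inhibition of all tested compounds plus 3 SD, set per campaign, cut at about 40% in these data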;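 further: 0% = DMSO wells and 100% = unlabeled Bim-BH3 peptide control; higher means more loss of mP so more displacement of Bim peptide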
GLD-1 RNA inh = GLD-1-TGE RNA interaction inhibition (C. elegans); purified GLD-1 + fluorescein TGE RNA, fluorescence polarization; inhibition, % at 5.96 µM; 320,000 tested, 0.44% active; AID 2280;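 active means percent inhibition above a per-plate cutoff, the plate mean of test compounds plus 3 SD, cut at about 30% in these data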;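 further: 0% = DMSO wells with GLD-1 and probe and 100% = wells lacking GLD-1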
Target sequence (Q17339 whole entry, looked up): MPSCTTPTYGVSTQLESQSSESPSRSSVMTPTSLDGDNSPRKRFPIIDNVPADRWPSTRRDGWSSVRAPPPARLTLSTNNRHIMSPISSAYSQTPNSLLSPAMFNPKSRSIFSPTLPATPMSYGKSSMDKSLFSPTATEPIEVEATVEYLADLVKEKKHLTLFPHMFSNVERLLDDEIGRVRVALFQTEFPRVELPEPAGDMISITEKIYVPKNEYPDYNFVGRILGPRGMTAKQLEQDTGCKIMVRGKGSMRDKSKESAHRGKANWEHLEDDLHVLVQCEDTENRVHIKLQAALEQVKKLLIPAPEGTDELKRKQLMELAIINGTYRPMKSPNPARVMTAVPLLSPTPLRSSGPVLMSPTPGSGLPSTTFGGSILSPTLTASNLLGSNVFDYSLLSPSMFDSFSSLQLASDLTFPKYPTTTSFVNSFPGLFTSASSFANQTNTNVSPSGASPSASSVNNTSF
E coli Lon inh = inhibits E. coli Lon protease; purified E. coli Lon protease, fluorescence polarization; inhibition, % at 7.94 µM; 360,000 tested, 0.42% active; AID 602123; in the data active means inhibition above about 13%, passing the limit was not always enough;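 further: 0% = enzyme with probe and DMSO and 100% = no enzyme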
GLD1 RNA confirm = GLD-1 TGE RNA interaction inhibition, confirmation; shares compounds with GLD-1 RNA inh; GLD-1/FL-TGE RNA fluorescence polarization, biochemical; inhibition, % at 5.96 µM; 550 tested, 10% active; AID 2459;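 active means average inhibition across triplicates above the hit cutoff set in the primary screen, cut at about 32% in these data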;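 further: 0% = GLD-1 with RNA probe and DMSO and 100% = wells lacking GLD-1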
* marks the source's active call; other numbers are inactive results; · = no result given.

SMILES	BCLXL inh	MEX-5 binding	MCL1 BIM primary	GLD-1 RNA inh	E coli Lon inh	GLD1 RNA confirm
O=c1c2cccc(Cl)c2nc2n1Cc1ccccc1-2	11.2	-1.6	19.4	41.7*	-3.6	0.5
C[C@@H]1CC(=O)[C@H]2CC(CO)=CCC[C@@H]2[C@@]1(C)CC/C(=C/CO)CO	4.2	·	-0.2	80.0*	-11.4	3.0
COc1ccc(Cl)cc1NC(=O)CN(C)C(=O)c1cc2c(s1)CCC(C)C2 (configuration not stated)	3.1	-2.3	2.2	-2.8	-5.3	·
CC(=O)c1ccc(NC(=O)CCn2c(=S)oc3ccccc32)cc1	3.2	2.0	-3.7	43.2*	3.1	10.5
C=C(C)CSc1nc2nc(C)cc(C)n2n1	29.4	-0.9	34.5	35.2*	-8.5	-7.0
Cc1ccc2nc3n(c(=O)c2c1)-c1ccc(Cl)cc1C(=O)NC3Cc1ccccc1 (configuration not stated)	3.6	·	2.8	32.8*	·	0.6
COC1OC(COC(=O)c2ccccc2)C(OC(=O)c2ccccc2)C1OC(=O)c1ccccc1 (configuration not stated)	2.0	0.8	-4.0	10.1	5.8	·
O=C(NC1CCCCC1)NC1C2CC3CC(C2)CC1C3 (configuration not stated)	-0.1	1.0	5.2	7.2	-12.8	·
O=S1(=O)CCC(n2nccc2-c2ccccc2)C1 (configuration not stated)	3.6	2.4	6.2	0.1	-7.2	·
O=C(COC(=O)/C=C/c1cccc(Cl)c1)Nc1ccccc1-c1ccccc1	-1.2	1.5	4.9	47.4*	·	-2.1
COc1ccc(S(=O)(=O)CC2(O)CCN(C(=O)CC(C)C)CC2)cc1	2.4	2.3	2.5	-0.9	-12.6	·
NNC(=O)c1cc(C23CC4CC(CC(C4)C2)C3)nc2ccccc12	1.1	-1.4	0.6	59.5*	-1.3	-7.6
O=S(c1cc(Cl)cc(Cl)c1O)c1cc(Cl)cc(Cl)c1O	·	·	·	·	-1.4	·
COc1cccc(N(CC(=O)NCC2CCCO2)C(=O)CNS(=O)(=O)c2ccccc2)c1 (configuration not stated)	41.0*	1.8	35.6	37.7*	-5.0	0.8
CC(=O)Nc1ccc(NC(=O)CCn2c(=S)oc3ccccc32)cc1	-5.2	0.3	2.5	0.8	3.3	·
CN1CCN(C2=Nc3cc(Cl)ccc3Nc3ccccc32)CC1	1.7	0.1	-0.7	-0.3	-0.6	·
Cc1ccc(C(=O)NN2C(=O)/C(=C/c3cn(C)c4ccccc34)SC2=S)cc1	-43.9	·	-93.7	-80.4	-103.4	·
COc1ccc(-c2c(C#Cc3ccsc3)c3cc(-c4ccc(C(N)=O)cc4)ccc3n2C)cc1	·	·	·	-9.8	2.1	·
C=CCc1cccc(/C=N/n2c(C)nnc2C)c1O	24.0	-22.0	29.4	30.9*	-7.4	34.7*
COc1ccc(NC(=O)c2cc(=O)c3ccccc3o2)cn1	44.2*	-3.2	48.3*	41.5*	10.0	19.5
N#Cc1c(NCCO)nc(NCc2ccccc2)c2c1CCN(Cc1ccccc1)C2	45.7*	-0.2	50.5*	36.1*	·	5.7
COc1ccc(NC(=O)C2CCCCC2)cc1S(=O)(=O)N1CCOCC1	·	·	·	1.0	9.2	·
N#C/C(C(=O)N1CCOCC1)=c1/s/c(=C\c2ccccn2)c(=O)n1-c1ccccc1	43.3*	-6.9	43.2*	32.7*	9.1	6.0
Cc1ccc(NC(=O)CN2C(=O)N/C(=C/c3ccc(C)o3)C2=O)cc1	20.4	-5.6	30.8	37.7*	6.8	-70.0
CCCCC(=O)Nc1ccc(C(=O)N(CC)c2ccccc2C)cc1	2.3	1.7	-1.6	4.1	1.6	·
SMILES	BCLXL inh	MEX-5 binding	MCL1 BIM primary	GLD-1 RNA inh	E coli Lon inh	GLD1 RNA confirm
O=C(NNC1=Nc2cc([N+](=O)[O-])ccc2OC1)c1ccccc1Cl	-1.8	-2.1	-0.6	3.5	-3.9	·
Cc1[nH]c2ccccc2c1C(=O)C(C)OC(=O)c1ccccc1NCCO (configuration not stated)	3.6	1.5	-1.1	45.2*	0.0	-1.3
O=C(/C=C/c1cccs1)N1CCC2(CC1)Oc1ccc(Cl)cc1C(=O)C21CC(c2ccc(Cl)cc2)=NO1 (configuration not stated)	3.0	-2.2	-0.1	9.3	15.9	·
COC(=O)C1=CO[C@@H](O[C@@H]2O[C@H](CO)[C@@H](O)[C@H](O)[C@H]2O)C2C1C=C[C@@]2(O)CO (some centres not stated)	·	·	·	5.1	0.0	·
CCNC(=O)N1c2ccc(OC)cc2C(C)=CC1(C)C	51.6*	-2.8	-2.1	70.2*	13.6	-4.2
ClC1CCCCC1n1nnc2ccccc21 (configuration not stated)	8.2	·	4.6	-0.9	-1.8	·

Screening results from PubChem BioAssay.
